In the library only some 1.4% were active in any assay of this set; here they are far more common.
AF4-AF9 inh = inhibitors of AF4 peptide binding to AF9, primary screen, biochemical, AlphaScreen, biotin-AF4 peptide, FLAG-AF9, single point. 350,000 tested, 0.47% active. Protein AF-9 (Homo sapiens), P42568. inhibition, % at 10 µM;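 active = every replicate reaching a set inhibition limit, whatever the replicate mean, cut at about 25% in these data; inconclusive = mean inhibition reaches that limit but some replicates miss it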;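 note: 0% = plate neutral control median and 100% = total signal loss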
RAD52 inh = RAD52 DNA annealing inhibitors, primary screen, biochemical, FRET, single point, set 2 | DNA repair protein RAD52 homolog (Homo sapiens), P43351 | recombinant RAD52 DNA annealing, FRET fluorescence | inhibition, % at 18.7 µM | 360,000 tested, 0.46% active | AID 651710, 2012;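 active = every replicate showing at least 50% inhibition; inconclusive = mean inhibition at least 50% but not in every replicate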
PGC1a acetyl inh = inhibitors of PGC1a acetylation signal, primary screen, cell-based, U2OS, AlphaScreen, inhibitor mode. AlphaScreen anti-acetyl-lysine; with virally co-expressed GCN5 acetyltransferase. inhibition, % at 15.6 µM. 350,000 tested, 0.17% active;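 active = every replicate shows inhibition of at least 40%; inconclusive = mean inhibition at least 40% but some replicate below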;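 note: 0% = neutral control wells and 100% = positive control wells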
GSIS activator = GLuc luminescence reporter in INS-1E cells, primary screen for activators of glucose-dependent secretion of insulin; INS-1E GLuc reporter insulin secretion, 2-3 h; activation, % at 16.6 µM; 370,000 tested, 0.61% active;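 active = lowest replicate activation of at least 40%, so every replicate reaches that level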;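 note: 0% = median of neutral control wells and 100% = median of IBMX positive control wells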
RAD54 branch = inhibitors of human RAD54 branch migration, primary screen, biochemical, fluorescence, single point; DNA repair and recombination protein RAD54-like (Homo sapiens), Q92698; RAD54 Holliday junction branch migration, FAM/BHQ fluorescence; inhibition, % at 10.4 µM; 360,000 tested, 0.14% active;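 active = mean normalized replicate activity at least 40 and at least half of replicates scoring 40 or more; inconclusive = only one of the two criteria met; inactive = mean below 40 and under half of replicates reaching 40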;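 note: 0% = median of neutral control wells and 100% = median of positive control wells; inhibitors cause a drop in the FAM fluorescence signal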
Target sequence (Q92698 whole entry, looked up): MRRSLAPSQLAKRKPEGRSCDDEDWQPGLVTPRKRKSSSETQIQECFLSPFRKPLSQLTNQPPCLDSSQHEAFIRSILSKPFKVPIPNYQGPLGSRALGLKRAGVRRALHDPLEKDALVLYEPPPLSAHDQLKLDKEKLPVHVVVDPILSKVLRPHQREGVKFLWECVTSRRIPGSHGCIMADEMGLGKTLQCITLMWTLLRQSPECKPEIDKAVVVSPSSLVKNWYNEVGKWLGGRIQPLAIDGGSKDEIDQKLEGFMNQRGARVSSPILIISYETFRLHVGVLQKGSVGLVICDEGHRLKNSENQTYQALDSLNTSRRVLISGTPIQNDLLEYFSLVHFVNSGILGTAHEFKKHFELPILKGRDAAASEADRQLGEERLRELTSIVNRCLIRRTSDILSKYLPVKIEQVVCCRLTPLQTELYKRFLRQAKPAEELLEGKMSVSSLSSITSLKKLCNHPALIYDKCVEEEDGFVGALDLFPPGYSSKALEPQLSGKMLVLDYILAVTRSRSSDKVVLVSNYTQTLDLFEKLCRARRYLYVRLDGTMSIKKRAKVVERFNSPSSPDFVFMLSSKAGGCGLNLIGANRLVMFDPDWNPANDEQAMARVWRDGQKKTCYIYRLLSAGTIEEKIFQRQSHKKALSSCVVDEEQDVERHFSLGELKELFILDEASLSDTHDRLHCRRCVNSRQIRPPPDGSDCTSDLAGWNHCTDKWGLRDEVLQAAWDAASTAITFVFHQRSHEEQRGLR
ERAP1 HTS inh = human ERAP1 aminopeptidase inhibitors, primary screen, biochemical, single point, plate reader | Endoplasmic reticulum aminopeptidase 1 (Homo sapiens), Q9NZ08 | recombinant ERAP1, Leu-AMC fluorescence, 60 min | inhibition, % at 10.7 µM | 340,000 tested, 0.15% active | AID 652197, 2013;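 active = mean replicate inhibition of at least 30%, or all replicates individually reaching that 30% level; inactive = mean below 30% and not every replicate reaching it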;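 note: 0% = neutral control wells and 100% = L-leucinethiol positive control wells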
Starred values were filed as active, the others as inactive; i = inactive; ? = inconclusive; · = no result given; ! = not confirmed by another sample.

SMILES	AF4-AF9 inh	RAD52 inh	PGC1a acetyl inh	GSIS activator	RAD54 branch	ERAP1 HTS inh
CCCN1C[C@H](C)[C@@H](OC)CN(C)C(=O)c2ccc(NC(=O)c3ccc(F)cc3)cc2OC[C@@H]1C	·	·	-13.4	0.6	8.7	·
CN(Cc1ccccc1)c1nc2c(c(=O)[nH]c(=O)n2C)n1CCOc1ccccc1	·	·	7.7	·	·	·
Cc1ccc(S(=O)(=O)Nc2cccc3c2O[C@H](CN(C)Cc2ccc(C(=O)O)cc2)[C@H](C)CN([C@H](C)CO)C3=O)cc1	26.5*	-14.5	3.9	13.1	3.9	0.6
C[C@@H]1CN([C@H](C)CO)S(=O)(=O)c2ccc(C#Cc3ccncc3)cc2O[C@H]1CN(C)C(=O)C1CCC1	0.0	-21.5	-8.2	-10.4	-0.6	-1.7
CC(=O)Nc1nnc(-c2ccc(Cl)s2)o1	45.1*	-10.6	5.7	8.3	-9.9	4.4
CC1CCN(C2=C(NS(=O)(=O)c3ccccc3)C(=O)c3ccccc3C2=O)CC1	57.3*	-8.0	-3.5	14.4	·	5.6
O=C(NCC[C@H]1CC[C@H](NS(=O)(=O)c2ccccc2)[C@@H](CO)O1)c1ccc2c(c1)OCO2	-0.9	5.5	7.1	8.6	-1.5	-0.3
C[C@H](CO)N1C[C@H](C)[C@@H](CN(C)S(C)(=O)=O)Oc2c(NC(=O)CCC(F)(F)F)cccc2C1=O	·	·	·	22.6	·	·
COc1ccc(OC)c(C(=O)/C=C/c2ccccc2C(F)(F)F)c1	·	·	46.2*	1.8	-1.5	·
C=CCn1c(-c2ccccc2)cc(SC)c(C#N)c1=O	-0.4	4.3	·	-6.1	-2.7	5.0
CC(CN(C)Cc1ccccc1)OC(=O)c1ccccc1F (stereo not drawn)	·	·	1.5	48.7*	4.4	·
C/C=C/c1ccc(C2[C@H]3CNC[C@@H]2N3Cc2nccs2)cc1 (stereo partly drawn)	2.6	-6.1	·	2.8	·	0.2
CN(C)c1ccc(/C=C/c2ccc3ccccc3[n+]2C)cc1	·	·	35.3	-49.3	80.6*	·
C[C@H](CO)N1C[C@H](C)[C@@H](CN(C)Cc2ccncc2)Oc2c(NC(=O)C3CCOCC3)cccc2C1=O	-15.2	11.4	5.2	8.2	-3.1	2.9
N#Cc1cccc(-c2ccc(C3[C@H]4CNC[C@@H]3N4Cc3cc(-c4ccccc4)on3)cc2)c1 (stereo partly drawn)	-6.2	62.9*	0.7	72.3*!	·	-1.0
O=C(C[C@@H]1C[C@@H]2c3cc(NC(=O)NC4CCCC4)ccc3O[C@@H]2[C@H](CO)O1)NCc1ccc(Cl)cc1	·	·	·	-0.8	·	·
Cn1c(=O)[nH]c(=O)c2c1nc(SCC(O)CCl)n2Cc1ccccc1 (stereo not drawn)	-8.8	-4.4	0.0	40.9*	-2.3	1.6
CSCC[C@H](NC(=O)c1ccc(Br)o1)c1nnc2ccccn12	0.1	-90.9	42.9*	34.2	-3.6	-4.0
OC[C@@H]1CN(Cc2ccc(-c3ccccc3)cc2)C[C@H](n2cnc3c(NCc4ccco4)ncnc32)O1	-1.0	-87.1	24.4	-2.3	-6.6	0.0
O=c1c2ccccc2sn1-c1ccc(F)cc1	-30.0	-22.9	8.3	144.6*	-3.0	52.4*
CCN(CC)c1ccc(NC(=S)NC(=O)C2CCC2)cc1	25.7*	-42.4	-2.3	-42.6	4.7	-1.6
O=[N+]([O-])c1ccccc1S(=O)(=O)Nc1ccc(-c2ccc(N3CCOCC3)nn2)cc1	0.4	-20.2	0.8	71.4*	-1.5	0.6
C[C@@H]1CCCCO[C@H](CN(C)C(=O)Nc2ccc3c(c2)OCO3)[C@@H](C)CN([C@@H](C)CO)C(=O)c2cc(NC(=O)c3ccncc3)ccc2O1	-3.4	-14.6	2.8	5.8	0.9	0.9
CC(C)CC#Cc1ccc2c(c1)O[C@@H](CN(C)Cc1cccnc1)[C@@H](C)CN([C@@H](C)CO)S2(=O)=O	10.9	14.7	2.4	-26.1	-8.9	0.0
